Compound activity deposited in PubChem by National Center for Advancing Translational Sciences (NCATS).
Rows were chosen to be rich in hits. Some 6% of all compounds tested hit in one or more screens of this group.
D1 agonist – activates the human D1 dopamine receptor | P21728 | HEK293 T-REx D1 cells, calcium flux, agonist mode | AID 504660 | 360,000 tested, 1% active | activation, % at 2 µM; in the data active means activation above about 30%; further: 0% is about no effect
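Inducible HEK293 T-REx D1 cells, force-coupled to calcium signalling, were plated at 4000 cells/well with tetracycline and held overnight at 30 C. After no-wash calcium dye loading, compound-evoked calcium rise over 180 s flagged agonists.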
D1 PAM – human D1 dopamine receptor positive modulation. P21728. HEK293 TREx D1 cells, calcium flux, dopamine EC20 potentiation. potentiation, % at 10 µM. 360,000 tested, 0.036% active. AID 504651; in the data active means potentiation above about 30%; further: 0% is about no effect
DRD3 agonist – activates the human D3 dopamine receptor; P35462; D3R DiscoveRx beta-arrestin cells, luminescence, 90 min; max activation, %; 410,000 tested, 0.58% active; AID 652048; in the data active means max activation above about 30%; further: 0% is about no effect
Target sequence (P35462 whole entry, looked up): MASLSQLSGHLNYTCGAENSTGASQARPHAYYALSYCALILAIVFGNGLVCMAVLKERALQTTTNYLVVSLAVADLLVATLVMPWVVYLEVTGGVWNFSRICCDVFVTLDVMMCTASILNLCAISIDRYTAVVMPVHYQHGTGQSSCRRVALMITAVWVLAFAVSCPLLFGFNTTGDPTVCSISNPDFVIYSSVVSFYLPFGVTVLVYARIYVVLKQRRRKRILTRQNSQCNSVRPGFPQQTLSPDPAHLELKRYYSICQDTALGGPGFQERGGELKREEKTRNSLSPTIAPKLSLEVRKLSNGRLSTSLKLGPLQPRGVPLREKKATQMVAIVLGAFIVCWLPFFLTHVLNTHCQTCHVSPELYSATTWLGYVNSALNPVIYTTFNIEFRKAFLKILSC
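Agonist mode: compounds and dopamine controls were applied to plated cells for 90 min at 37 degrees C after an overnight attachment at 1500 cells/well. Luminescent read-out followed 30 - 60 minutes at room temperature with DiscoveRx detection reagent.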
DRD3 antagonist – blocks the human D3 dopamine receptor; D3R cells, DiscoveRx beta-arrestin luminescence, antagonist mode; hits give low values; max response, negative = inhibition, %; 360,000 tested, 2.5% active; AID 652054; in the data active means max response below about -50%; inconclusive means no clear call, values can overlap the other calls; further: on the % scale 0 is the no-effect control and ±100 the full control effect
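Cells expressing the human receptor were seeded at 1500 cells/well, incubated overnight at 37 degrees C in 5% CO2, then exposed to library compounds with dopamine controls for 90 minutes at 37 degrees C before luminescent detection.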
D1 antagonist – blocks dopamine activation of the human D1 receptor | HEK293 TREx D1 cells, calcium flux, dopamine EC80; hits give low values | activity change, negative = inhibition, % at 10 µM | 360,000 tested, 3.2% active; in the data active means activity change below about -30%; further: on the % scale 0 is the no-effect control and ±100 the full control effect
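Allosteric or orthosteric antagonism assessed as attenuation of the calcium response to EC80 dopamine, added 180 s after compound, in induced HEK293 Trex D1 cells loaded with no-wash calcium dye.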
The depositor's hits bear a star; u = inconclusive; x = no result shown; ! = not confirmed by another sample.

SMILES	D1 agonist	D1 PAM	DRD3 agonist	DRD3 antagonist	D1 antagonist
O=C1c2cccc3cccc(c23)C(=O)N1CCO	x	x	2.5	0.0	x
CCCCNc1c(-c2ccc(Sc3ccc(OC)cc3)cc2)nc2cc(C)ccn12	x	x	55.9*	0.0	x
CCOc1ccc(-c2noc(-c3csc([C@@H]4O[C@H](CO)[C@H](O)[C@H](O)[C@H]4O)n3)n2)cc1	x	x	2.0	-9.5	x
COc1ccccc1N1CCN(Cc2cc3c(cc2O)OCO3)CC1	2.8	-8.4	-26.0	-80.6*	-36.8*
CCOC(=O)c1sc(NC(=O)c2nc3nc(C)cc(C(F)F)n3n2)c(C(=O)OC(C)C)c1C	0.9	-0.8	6.8	x	-10.5
COc1cc(/C=C2\SC(=S)N(N3CCOCC3)C2=O)ccc1O	30.2*	-2.6	1.6	u	-17.9
Cc1ccc2c3c(cccc13)-c1ccccc1C2=O	2.3	-0.6	5.7	3.3	-0.3
O=C(CSc1ccccc1C(=O)NCc1ccccc1)NC1CCCCCCC1	1.8	-4.6	1.1	11.2	-84.1*
Cc1ccc2nc(NC(=O)c3ccccn3)sc2c1	2.5	-2.6	-6.5	u	-14.9
CN(C)c1ccc(/C=C(\C#N)C(=O)c2ccccc2)cc1	400.8*	22.0	1.1	-10.4	-38.6*
Cc1cc(/C=C2\C(=N)N3N=C(c4ccco4)SC3=NC2=O)c(C)n1Cc1ccccc1	37.6*	3.2	4.7	-1.8	-39.1*
Cc1ccc(CN2CCC2(C)C(=O)NC(C)C)cc1 (stereo unspecified)	x	x	-3.9	u	x
O=C(Nc1cc(Cl)ccc1Cl)c1ccc(-c2ccccc2)cc1	12.1	-0.8	-4.2	-15.4	-34.0*
CN(C)CCCn1c(N)c(S(=O)(=O)c2ccccc2)c2nc3ccccc3nc21	2.7	-3.9	-4.0	u	-7.3
CCOC(=O)N1CCC(NS(=O)(=O)c2cc(Br)cnc2N)CC1	2.1	-8.3	-2.0	14.6	-30.0*
Cc1occc(=O)c1O	1.6	3.8	1.4	-53.4*	7.9
CCOc1ccccc1N1CCN(CC(=O)NC(C)c2ccccc2)CC1 (stereo unspecified)	3.5	-2.0	-22.1	-89.1*	3.7
CCN(c1ccccc1)S(=O)(=O)c1ccc(Cl)c(NC(=O)CNCc2ccccc2OC)c1	x	x	-34.0	-65.7*	x
O=C(CN1CCCCC1)N1CCCc2ccccc21	3.6	5.8	-38.5	-82.3*	1.1
Cc1ccccc1OC(=O)c1cc(-c2ccc3c(c2)OCCO3)on1	7.9	-1.6	3.5	x	-46.4*
COC(=O)CCC(=O)NC(=S)Nc1ccc(S(=O)(=O)Nc2cc(OC)nc(OC)n2)cc1	6.2	1.1	1.0	7.4	3.9
Cn1c(SCc2c(F)cccc2Cl)nc2ccccc2c1=O	-0.9	8.1	4.2	-4.1	23.8
Fc1ccc2[nH]c3c(NCc4ccccc4)ncnc3c2c1	25.7	-10.1	-33.3	-17.8	-40.3*
CCOC(=O)C1(CC2CC2)CCN(Cc2cc(Cl)c(O)c(OC)c2)CC1	1.5	-7.1	-11.6	-3.1	1.6
CC(C)CCn1c(N2CCCC2)nc2c1c(=O)[nH]c(=O)n2C	3.7	-5.4	-0.6	9.6	-37.9*
SMILES	D1 agonist	D1 PAM	DRD3 agonist	DRD3 antagonist	D1 antagonist
CCOc1ccc(/C=C/c2nc(C#N)c(Nc3ccc(OCC)cc3)o2)cc1	2.0	-1.6	2.5	x	-8.2
Cc1ccc([C@H]2C(C(=O)O)=CC[C@@H](c3ccc(Cl)cc3)N2S(=O)(=O)c2ccc(C)cc2)cc1	x	x	-7.7	-51.3*	x
C[C@H](CO)N1C[C@H](C)[C@@H](CN(C)C(=O)c2ccc(F)cc2)Oc2cc(Br)ccc2S1(=O)=O	x	x	-4.5	-95.2*	x
Cc1ccc(-n2nnc3c(sc4nc(C)c(C)cc43)c2=O)cc1Cl	0.2	0.1	-3.4	x	2.4
CCN(CC)c1nc2ccccc2c(N)c1-c1ccccc1	22.2	-14.2	-11.0	u	-32.6*
Cc1ccc(NS(=O)(=O)c2cc(Br)cnc2N)c(Cl)c1	7.7	-4.6	-5.6	-4.4	5.8
COc1ccc(CNC(=O)CCc2c(C)c3ccc(OC)c(C)c3oc2=O)cc1OC	-1.0	-0.2	6.8	x	5.8
Cc1ccc(C)c(Cc2c(C)nc3c(C(=O)N4CCOCC4)cnn3c2C)c1	-0.2	-1.4	31.3*	-8.9	21.9
NC1=NC2(CCCCC2)N=C(Nc2ccc(Br)cc2)N1	2.2	-11.2	-9.2	-7.0	-37.2*
CC(=NNC(=S)N1CCN(C2CCCCCC2)CC1)c1ccccn1	x	x	-15.6	u	x
O=C(NNc1c([N+](=O)[O-])cc(C(F)(F)F)cc1[N+](=O)[O-])c1ccco1	21.0	4.6	-2.5	-21.5	-35.9*
Cc1ccccc1C(=O)N/N=C/c1ccc([N+](=O)[O-])s1	28.4	0.1	4.6	-10.4	-1.3
CC(C)NC(=O)COc1coc(CN2CCN(c3ccccc3)CC2)cc1=O	5.7	-0.3	0.7	-61.7*	-26.5
CC(=O)Nc1ccc(Sc2ncccc2C(=O)Nc2ccc(OC(F)(F)F)cc2)cn1	115.3*	18.6	-2.2	-20.9	-60.0*
Cc1cc2c(s1)c1cnn(Cc3ccc(C)c(F)c3)c(=O)c1n2C	1.7	4.0	x	x	-26.9
COc1cc(C(=O)OCC(=O)NCCC2=CCCCC2)cc(OC)c1OC	0.4	-3.3	-4.5	12.2	-1.6
Cc1ccc([N+](=O)[O-])cc1NC(=O)CN(c1ccccc1)S(=O)(=O)N(C)C	-0.6	-3.1	-5.3	x	-10.2
CCC(Cc1ccccc1)NC(=O)Cn1ncc2c3ccccc3n(Cc3ccc(F)cc3)c2c1=O (stereo unspecified)	6.2	-4.3	2.6	x	-15.7
CCOC(=O)c1c(NC(=O)c2ccc(S(=O)(=O)N3CCC(C)CC3)cc2)sc2c1CCN(C)C2	-1.2	-0.8	-24.3	x	-10.2
Cc1ccc(NC(=O)c2ccc(-n3c(C)nnc3C)cc2)cc1F	0.7	-0.8	-11.8	x	-10.9
COC(=O)N/N=C/c1cccs1	1.4	-4.0	-4.6	-3.6	-31.6*
O=S(=O)(c1ccc(Cl)cc1)N1CCN(Cc2c[nH]c3ccccc23)CC1	0.5	-1.9	6.0	0.4	x
CCCCCCCCCCCCCCCCCC(=O)[O][Al]	x	x	-7.9	x	x
O=S1(=O)[C@H]2CC3O[C@]2(C[C@@H]3c2ccc(F)cc2)CN1Cc1ccc(Cl)cc1	1.8	-9.6	-18.9	0.0	-12.1
Cc1ccc(NC(=O)CSc2nncn3c2cc2sccc23)cc1F	0.1	-4.0	-18.4	x	3.0
Cc1ccc(C)c(N2CCN(S(=O)(=O)c3cn(C)c(C)n3)CC2)c1	-0.4	1.4	-7.9	x	-5.8
CC(C)c1nn2c(=O)cc(COC(=O)c3cccc(NC(=O)CCc4ccccc4)c3)nc2s1	5.5	-0.8	8.5	x	-11.5
Cc1cccc(OCC(=O)Nc2ccc3c(c2)nc(CCN2CCN(c4ccccn4)CC2)n3C)c1	9.7	-8.1	25.3	1.0	-31.2*
COc1ccc(OC)c(NC(=O)COc2coc(CN3CCCc4ccccc43)cc2=O)c1	7.4	-6.4	2.9	12.2	-9.0
